# In the supplement of paper PMC3334620:
# Whole data set: some 33,000 sequences, median “E-score (-0.5 to 0.5)” near -0.017, cut for the highest 2% near 0.3. Only a selection was taken, and the highest values are over-represented in it overall.
# Target: T1, Sut1 (UniProt P53032)
# T1 sequence: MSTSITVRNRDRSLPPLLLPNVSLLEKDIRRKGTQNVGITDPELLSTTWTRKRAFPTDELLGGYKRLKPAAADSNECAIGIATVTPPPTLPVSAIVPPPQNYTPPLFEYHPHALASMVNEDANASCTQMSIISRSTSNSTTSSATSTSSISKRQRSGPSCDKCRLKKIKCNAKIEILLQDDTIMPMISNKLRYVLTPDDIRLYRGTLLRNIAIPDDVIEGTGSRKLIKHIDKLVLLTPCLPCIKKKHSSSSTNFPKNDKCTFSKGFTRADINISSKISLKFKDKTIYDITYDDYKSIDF
# Experiment: PBM E-score (8-mer binding enrichment) (E-score (-0.5 to 0.5)); higher = stronger / more preferred TF binding
# Details: protein concentration: 200 nM; construct: GST-full length
# Description: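 Universal 'all 10-mer' protein binding microarrays (Agilent AMADID 015681) probed with GST-tagged S. cerevisiae TFs (full-length or DBD) made by in vitro transcription/translation (PURExpress), about 100-200 nM. Bound TF was detected with fluorescent anti-GST. Each ungapped 8-mer (which stands for itself and its reverse complement) is scored by the PBM enrichment score (E-score), a modified Wilcoxon-Mann-Whitney statistic from -0.5 to +0.5, computed with the Universal PBM Analysis Suite. Scale: above 0.35 generally sequence-specific binding.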
row,Sequence,PBM E-score
1,ATTTATCA,0.229
2,GAGGCTCC,0.0186
3,AGGTCCGG,0.461
4,AGCGCCCT,-0.128
5,AGGTCGGC,-0.131
6,AGGCTCCG,0.357
7,AATCCGGC,-0.0834
8,GAGCTGAA,0.01
9,TAATATGA,0.315
10,GACCGGCA,-0.308
11,GAGTTCAA,0.152
12,ATAAATAA,0.321
13,GTTTAAAA,0.19
14,AAGCTCTC,-0.127
15,ACACTTAC,0.0992
16,AAATTTAG,0.254
17,AACTAGTC,0.0497
18,ACTGAGAC,0.00875
19,CCGGAGAG,0.253
20,TCCGACAA,0.337
21,ACATCGCA,-0.067
22,CTCCGTAA,0.328
23,GATATACA,0.194
24,CTATCGGA,0.337
25,AAGATTCA,0.137

row,Sequence,PBM E-score
1,AGACCAAG,0.186
2,CAACGGGA,0.0235
3,CGCCGTTA,-0.0973
4,ATTTAATC,0.307
5,CGTAGCCC,-0.274
6,AGGACCTA,-0.0435
7,ACTCCTAG,-0.0737
8,CAGCCTAC,-0.0545
9,AATATATC,0.322
10,CCTCGACA,-0.288
11,CCGGAGAC,0.328
12,ATTCCGTG,0.273
13,CCCGGAGA,0.374
14,CCCCGGGA,-0.0206
15,CAATCAGG,-0.167
16,CTCGGTGC,-0.02
17,CTCTGGTC,-0.00832
18,GTCGCGCA,0.0446
19,CAACAGTC,0.0186
20,TCACTCAA,0.0178
21,CCCGGAGG,0.0148
22,ACTCGGAG,0.399
23,CAGTATAG,0.0135
24,AACAATAC,0.0474
25,AAAGTTCA,-0.00163

row,Sequence,PBM E-score
1,ATCCGTCA,0.0376
2,GCGCGGAC,0.218
3,TTCCGCAA,0.166
4,ATCAAACG,0.132
5,CACTCCAA,0.0306
6,AGGAGTAC,-0.106
7,AGCTCCTA,-0.173
8,ACAGGACC,-0.108
9,AAAATAGC,0.0485
10,TCGGAACA,0.303
11,CCTTAGGA,-0.0422
12,ACGGAGAG,0.247
13,AAATGATG,0.16
14,ATCCGCGC,-0.0272
15,AGAACTAC,0.0481
16,AAAATTAG,0.155
17,CTACCAGC,-0.212
18,GAAGATTC,0.171
19,ACACGGAA,0.18
20,CATTTCAA,0.275
21,ACGCGGCC,-0.273
22,AAATTATT,0.328
23,CCATATAG,-0.0893
24,CGTCCGTC,-0.154
25,CAGGTTGC,-0.135

row,Sequence,PBM E-score
1,CGCCGAGA,0.0729
2,AGGAGAAC,-0.0513
3,GCCGGCGA,0.0246
4,AGACTCCT,-0.142
5,GCTCCAGA,-0.199
6,GCGTTACC,-0.158
7,ATTATTCA,0.289
8,AGTCGGAT,0.173
9,CTTTCGGA,0.395
10,CATCGGAG,0.435
11,CCCTCGCG,-0.204
12,CTCCGCAA,0.271
13,ATACGTTC,-0.101
14,GGGACTAC,-0.162
15,ATGAGTCG,-0.157
16,GGTCCGAA,0.437
17,AACAGAGA,-0.0653
18,CAGTCCAG,-0.325
19,AATTATCC,0.1
20,ACAGTCCA,0.0821
21,CAAAGAAA,0.115
22,CCGGAATA,0.294
23,CACGTGCC,-0.186
24,CTCTCGGC,-0.0324
25,AGGCCCAC,-0.387

row,Sequence,PBM E-score
1,CTGAAGAC,-0.0142
2,GTACCGGA,0.342
3,CCGGACTA,0.48
4,TGCCTACA,-0.15
5,TAAAAACA,0.188
6,CACACGGA,0.12
7,CCCCGGCA,0.0139
8,ACACTCGA,-0.106
9,ACCTCCGC,-0.104
10,GATGGTGA,-0.174
11,AATATTAG,0.192
12,TCTGATAA,-0.0508
13,AACTTGCG,-0.0193
14,TACCCCGA,0.324
15,CGGTGAGA,0.0413
16,ATTCTCCC,-0.0729
17,ACTCCGTA,0.478
18,ATCTCCCA,-0.155
19,AAGTGATT,0.237
20,ACTGGAAT,0.0551
21,CTCTCAGA,-0.139
22,GGCCGATA,-0.152
23,ACAGTTCG,0.183
24,CCACTCCG,0.444
25,TAAACTAA,0.323

row,Sequence,PBM E-score
1,CACTTATA,0.0975
2,ATTGAAAA,0.213
3,ATGCCGGG,-0.0609
4,AATAATTA,0.329
5,CTGCGGAA,-0.0948
6,ATGGAGAA,0.108
7,ATCCGAGC,0.0537
8,AGACCACC,-0.0644
9,CGTCCTTA,-0.176
10,CGAGCTCG,-0.0197
11,CACCGGAA,0.361
12,CGAAAACC,0.0693
13,CACCTTGC,0.00165
14,CAAGTTTA,0.0197
15,CGAACTCC,0.391
16,CGCCCGGC,-0.0194
17,CCTCCGGA,0.374
18,TAAATAGA,0.0796
19,AGGAAAGA,0.0593
20,ACTGGGGC,-0.231
21,CACCGGTC,-0.223
22,CATTCGGG,-0.0375
23,CACTATAA,-0.0412
24,CAGTTTGG,-0.198
25,ATATATAT,0.302

row,Sequence,PBM E-score
1,AGGGACTC,-0.186
2,GGTTAATA,0.163
3,ATAGGTCA,0.0286
4,TGAATTCA,0.0862
5,TATTCGAA,0.0804
6,CAATATAG,0.1
7,ATTACGGA,0.353
8,CTTCGGAC,0.405
9,ACCAACAT,0.0524
10,GTTTAACA,-0.00835
11,ATACAATA,0.299
12,CAAAGTAC,0.0285
13,GAGACGAA,-0.0447
14,CTAACGGA,0.305
15,CCGGTCAG,-0.0559
16,GATAAACA,0.203
17,AATCGGCG,-0.0941
18,CTCCGTTC,0.32
19,AGCCTTCC,-0.158
20,AAGCGCAC,0.00639
21,CGCCGGAC,0.275
22,GCGCAAGC,-0.234
23,AGCGGTAT,0.0737
24,AAGATAGG,0.013
